The source of these data is PubChem BioAssay (Tox21).

Assay [1] is described as follows: qHTS assay to identify small molecule agonists of the NFkB signaling pathway - cell viability counter screen (AID 1159515). For activity, negative = cytotoxic: series mostly up to about 61 µM; % is set by controls: 0 for no effect and ±100 for the full control effect. Note: nearly all actives have a fitted effect of over 55% in size. Note: potency is the fitted concentration of half-maximal effect. In outline:
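Plate 2,000 NFkB-bla ME-180 cells/well; incubate overnight. Add compounds, 5 hr at 37 C. Add FRET substrate, 1.5 hr RT. Add CellTiter-Glo, 30 min RT; read luminescence.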

Assay [2] in a line: qHTS assay to identify small molecule agonists of the endoplasmic reticulum stress response signaling pathway (AID 1159516; active = well fitted activation curve with a large enough effect in the signal ratio in the repeat runs, not every such curve was filed as active; the % refers to the signal ratio; note: % is set by controls: 0 for no effect and ±100 for the full control effect). The gist of the method:
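Beta-lactamase expression from the ER stress response element in HeLa reporter cells is quantified with the LiveBLAzer B/G FRET substrate, read at 405 nm excitation after 2 hr at room temperature, following 5 hr compound treatment at 37 C.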

Assay [3] is described as follows: qHTS assay to identify small molecule agonists of the endoplasmic reticulum stress response signaling pathway - cell viability counter screen (AID 1159517). Note: series mostly up to about 61 µM; % is set by controls: 0 for no effect and ±100 for the full control effect; nearly all actives have a fitted effect of over 50% in size. The gist of the method: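 In parallel with the ESRE reporter read, cytotoxicity was scored by CellTiter-Glo luminescence (30 min, room temperature) on HeLa ESRE-bla cells dosed for 5 hr.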
Assay [4] in a line: qHTS assay to identify small molecule antagonists of the retinoid-related orphan receptor gamma (ROR-gamma) signaling pathway - cell viability counter screen (AID 1159520; active = well fitted curve in the direction sought with a large enough effect in the repeat runs; an effect the other way counts as inactive or inconclusive; note: nearly all actives have a fitted effect of over 50% in size; note: potency is the fitted concentration of half-maximal effect; for activity, negative = cytotoxicity: % is set by controls: 0 for no effect and ±100 for the full control effect). The gist of the method:
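Tet-on ROR gamma CHO cells were given compounds for 2 hr, then doxycycline hyclate at 1 uM final, and incubated 16 hr at 37 C. Viability was measured as ATP content by CellTiter-Glo luminescence.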

The target in assay [5] is Nuclear receptor ROR-gamma (Homo sapiens) (UniProt P51449). In words: qHTS assay to identify small molecule antagonists of the retinoid-related orphan receptor gamma (ROR-gamma) signaling pathway (AID 1159521; active = well fitted curve in the direction sought with a large enough effect in the repeat runs; an effect the other way counts as inactive or inconclusive; note: nearly all actives have a fitted effect of over 50% in size; note: potency is the fitted concentration of half-maximal effect). The gist of the method: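 Luminescence readout (ONE-Glo, 30 min RT) after 16 h doxycycline induction; loss of signal scored as antagonism. CHO cells with TET-inducible RORγ and RORE-LUC reporter; compounds added 2 h before 1 uM final doxycycline.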

Assay [6] in a line: qHTS assay to identify small molecule agonists of the AP-1 signaling pathway (AID 1159526). Note: % is set by controls: 0 for no effect and ±100 for the full control effect.
The nature of assay [7]: qHTS assay to identify small molecule agonists of the AP-1 signaling pathway - cell viability counter screen (AID 1159525). Note: nearly all actives have a fitted effect of over 55% in size. In outline:
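Same-well cytotoxicity counter screen of the Tox21 10K library in ME-180 cells. The readout is ATP-dependent luminescence after 5 h compound treatment. Data are normalised to DMSO and tetra n-octyl ammonium bromide controls.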

The nature of assay [8]: qHTS assay to identify small molecule agonists of the vitamin D receptor (VDR) signaling pathway - cell viability counter screen (AID 743224; active = well fitted curve in the direction sought with a large enough effect in the repeat runs; an effect the other way counts as inactive or inconclusive; note: nearly all actives have a fitted effect of over 50% in size; note: potency is the fitted concentration of half-maximal effect). In outline: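 In parallel with the bla FRET readout, cytotoxicity toward VDR-bla cells after 16 h compound exposure was assessed by CellTiter-Glo, with luminescence recorded after a 30 min room-temperature incubation.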
Assay [9] addresses Retinoic acid receptor RXR-alpha (Homo sapiens) (UniProt P19793). In words: qHTS assay to identify small molecule agonists of the RXR signaling pathway (AID 1159527). Note: % is set by controls: 0 for no effect and ±100 for the full control effect; nearly all actives have a fitted effect of over 35% in size. The gist of the method: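 Agonist mode; 9-cis retinoic acid positive control. HEK 293T UAS-bla reporter cells, 2% charcoal-stripped FBS, 16 hr compound exposure at 37 C/5% CO2. LiveBLAzer B/G FRET substrate 2 hr RT; ex 405, em 460/530 nm.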

Assay [10] is described as follows: qHTS assay to identify small molecule antagonists of the vitamin D receptor (VDR) signaling pathway - cell viability counter screen (AID 743225; active = well fitted curve in the direction sought with a large enough effect in the repeat runs; an effect the other way counts as inactive or inconclusive). The gist of the method: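 Viability counter screen run in the same wells as the beta-lactamase reporter assay: HEK 293T VDR-UAS-bla cells, 16 h compound exposure at 37C with 3 nM (final) 1-alpha,25-dihydroxyvitamin D3. CellTiter-Glo luminescence, 30 min, room temperature.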

Records with an inconclusive call do not appear. Unmarked numbers belong to inactive results. Calls of active or inactive are those of the source. Unless noted, calls come from the whole dose curve.

Retinoic acid receptor RXR-alpha (Homo sapiens), sequence (P19793 whole entry, looked up): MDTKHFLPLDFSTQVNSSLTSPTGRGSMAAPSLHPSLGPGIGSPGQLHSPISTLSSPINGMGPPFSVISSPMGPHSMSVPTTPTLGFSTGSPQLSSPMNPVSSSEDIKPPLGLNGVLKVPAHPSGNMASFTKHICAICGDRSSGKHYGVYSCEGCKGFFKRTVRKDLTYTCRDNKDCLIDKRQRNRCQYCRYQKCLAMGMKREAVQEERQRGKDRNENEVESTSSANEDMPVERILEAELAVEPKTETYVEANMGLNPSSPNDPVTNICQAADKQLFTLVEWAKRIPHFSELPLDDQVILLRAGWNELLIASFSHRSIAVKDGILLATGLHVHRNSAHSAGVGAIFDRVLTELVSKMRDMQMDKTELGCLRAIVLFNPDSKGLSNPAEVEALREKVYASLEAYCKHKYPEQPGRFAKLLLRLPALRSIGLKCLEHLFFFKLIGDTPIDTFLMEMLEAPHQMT

Consider `O[C@@H](COc1cccc2ncccc12)CN1CCN(C2c3ccccc3[C@@H]3[C@H](c4ccccc42)C3(F)F)CC1` (some centres not stated), for which the Potency entry in assay [1], in [2], in assay [3], in assay [4], in assay [5] and in [6] was “inactive” each time.
As for `COc1ccc(S(=O)(=O)N2C(=O)[C@@](c3ccccc3OC)(N3C[C@H](O)C[C@H]3C(=O)N(C)C)c3cc(Cl)ccc32)c(OC)c1`, the Potency entry in assay [1], in [2], in assay [3], in assay [4], in assay [7] and in assay [6] was “inactive” each time.
As to `CCCCC(CC)COC(=O)COc1ccc(Cl)cc1Cl` (configuration not stated), the Potency result in assay [8], in [1], in [2], in assay [3], in assay [4] and in assay [7] was “inactive” throughout. Also, the Potency result in assay [6] and in [9] was “inactive” in each case.
Turning to `NC(N)=NCCC[C@H](N)C(=O)O`, the results for the activity change, negative = cytotoxicity in assay [8] and in [3] were -0.114% [at 5.95 µM] and -7.79% [at 6.95 µM], respectively. The viability change, negative = cytotoxic in [10] is -1.77% [at 6.95 µM]. Moreover, the activity, negative = cytotoxic in [1] was 7.11% [at 6.95 µM]. In addition, the activation in [2] was 0.874% [at 6.95 µM]; in [6] it was 2.4% [at 6.97 µM]; in assay [9] it was 7.8% [at 6.98 µM]. In [4], the activity, negative = cytotoxicity is 0.0529% [at 8.39 µM]. In addition, the activity change, negative = inhibition in [5] was -5.21% [at 8.39 µM].
Take `OC(CN1CCC(Cc2ccc(F)cc2)CC1)c1ccc(Cl)cc1` (configuration not stated): the Potency result in assay [1], in [2], in assay [3], in assay [4] and in [7] was “inactive” each time.
In the case of `CN(C)CCOC(c1ccccc1)c1ccc(Br)cc1` (configuration not stated), the Potency result in assay [10], in assay [1], in assay [2], in [3], in [4] and in assay [5] was “inactive” each time. Also, the Potency entry in assay [7] was “inactive”.
For `C#C[C@]1(O)CC[C@H]2[C@@H]3CCc4cc(OC5CCCC5)ccc4[C@H]3CC[C@@]21C`, the Potency entry in assay [8], in assay [2] and in assay [3] was “inactive” in each case. The Potency in assay [1] was 21.3 µM (active); in assay [4] it was 29.8 µM (active); in assay [5] it was 10.6 µM (active).
As to `C[C@H](CCC(=O)O)[C@H]1CC[C@H]2[C@@H]3CC[C@@H]4C[C@H](O)CC[C@]4(C)[C@H]3C[C@H](O)[C@]12C`, the Potency entry in [1], in [2], in [3], in assay [4] and in [7] was “inactive” each time.
Take `CN1Cc2cc(C(=O)N3CCC(C4CCNCC4)CC3)ccc2NC(CC(=O)O)C1=O` (configuration not stated): the Potency entry in assay [8], in [1], in assay [2], in assay [3], in [4] and in assay [7] was “inactive” in each case. Moreover, the Potency entry in assay [6] and in assay [9] was “inactive” in each case.
In the case of `Cc1cccc(C)c1OCC(=O)N[C@@H](Cc1ccccc1)[C@@H](O)C[C@H](Cc1ccccc1)NC(=O)[C@H](C(C)C)N1CCCNC1=O`, the Potency entry in assay [8], in assay [10], in assay [2], in assay [3], in assay [4] and in assay [6] was “inactive” each time. The Potency in [1] is 19 µM (active); in [5] it was 29.8 µM (active).
`CCN(CC)CCOC(=O)C(c1ccccc1)C1CCCCC1` (configuration not stated): the Potency entry in assay [8], in [10], in [1], in assay [2], in assay [3] and in assay [4] was “inactive” each time. Further, the Potency entry in [5] is “inactive”.
On to `Clc1ccc2c(c1)CCc1cccnc1C2=C1CCNCC1`, for which the Potency result in [1], in assay [2], in [3], in assay [4], in assay [5] and in assay [6] was “inactive” each time.
Turning to `C[C@@H]1C[C@H]2O[C@@]3(O[C@@H]2C(C)(C)O)[C@H](O)[C@@]2(C)[C@@H]4CC[C@H]5C(C)(C)[C@@H](O[C@@H]6OC[C@@H](O)[C@H](O)[C@H]6O)CC[C@@]56C[C@@]46CC[C@]2(C)[C@@H]13`, the Potency result in [8], in [10], in assay [1], in [2], in assay [3] and in assay [4] was “inactive” each time. Besides, the Potency result in [5] and in assay [7] was “inactive” each time.
In the case of `C#CCN(C)CCCOc1ccc(Cl)cc1Cl`, the Potency result in assay [8], in [10], in assay [1], in assay [2], in assay [3] and in assay [4] was “inactive” throughout. The Potency result in [5], in [6] and in assay [9] was “inactive” each time.
With `CN1CCN(C(c2ccccc2)c2ccccc2)CC1`, the Potency entry in assay [8], in [10], in [1], in assay [2], in [3] and in assay [4] was “inactive” each time. The Potency entry in assay [5] and in assay [9] was “inactive” in each case.
`Cc1oc2c(NC(=O)c3c(Cl)cccc3Cl)cccc2c1C(C)(C)O`: the Potency result in assay [1], in [2], in assay [3], in assay [4] and in assay [6] was “inactive” throughout. Besides, in assay [5], the Potency was 27.3 µM (active).
In the case of `COc1cc2c(cc1OC)C(C(C(=O)N(CCc1ccc(OC)c(OC)c1OC)CCc1ccc(OC)c(OC)c1OC)c1ccccc1)=NCC2` (configuration not stated), the Potency entry in assay [8], in assay [10], in [1], in assay [2], in [3] and in [4] was “inactive” throughout. For the same molecule, the Potency entry in assay [5], in assay [6] and in [9] was “inactive” in each case.
`Cc1cccc(Nc2ccccc2)c1`: the Potency result in assay [8], in assay [10], in [1], in assay [2], in assay [3] and in [4] was “inactive” in each case. In assay [5], the Potency entry was “inactive”.
As to `CN(C)c1ccc(/C=C/c2ccc([N+](=O)[O-])cc2)cc1`, the activity change, negative = cytotoxicity in assay [8] was -5.5% [at 5.95 µM]; in [3] it was 15.7% [at 6.95 µM]. Moreover, in assay [10], the viability change, negative = cytotoxic is 7.13% [at 6.95 µM]. For the same molecule, the activity, negative = cytotoxic in [1] was -0.218% [at 6.95 µM]. Further, the activation was -8.84% [at 6.95 µM] in assay [2], -11.3% [at 6.97 µM] in [6] and -7.68% [at 6.98 µM] in [9]. In assay [4], the activity, negative = cytotoxicity is 1.18% [at 8.39 µM]. The activity change, negative = inhibition in [5] is 127% [at 8.39 µM].
For the molecule `CCOC(=O)C(O)c1ccccc1` (configuration not stated), the Potency result in assay [8], in [10], in assay [1], in [2], in [3] and in assay [4] was “inactive” each time. Moreover, the Potency result in [5], in [6] and in assay [9] was “inactive” each time.
As to `C1CCCNCCC1`, the Potency result in [8], in [10], in assay [1], in [2], in [3] and in assay [4] was “inactive” throughout. Also, the Potency result in [5], in [6] and in assay [9] was “inactive” throughout.
In the case of `O=C(O)c1ccco1`, the Potency entry in [8], in assay [1], in [2], in [3], in [4] and in [7] was “inactive” throughout. For the same molecule, the Potency entry in assay [6] and in assay [9] was “inactive” throughout.
As for `CN1CCC(N(Cc2cccs2)c2ccccc2)CC1`, in assay [8], the Potency was 33.5 µM (active). Further, the Potency entry in [10], in assay [1], in assay [2], in assay [3], in [4] and in assay [5] was “inactive” in each case.
On to `COc1ccc(C(=O)Nc2nc3ccccc3c(NCc3ccccc3)c2C#N)cc1`, for which the Potency entry in [8], in [1], in [2], in assay [3], in [4] and in [5] was “inactive” each time. In [7], the Potency entry is “inactive”.
For the molecule `CC(C)=CCC/C(C)=C/CC/C(C)=C/CO`, in [8], the Potency is 49 µM (active). In addition, the Potency result in [1], in assay [2], in [3], in assay [4] and in assay [5] was “inactive” throughout.
`O=C(OCCc1ccccc1)c1ccccc1`: the Potency entry in assay [8], in assay [10], in assay [1], in assay [2], in assay [3] and in assay [4] was “inactive” throughout. Moreover, the Potency result in assay [5] is “inactive”.
Consider `CCOC(=O)NCCOc1ccc(Oc2ccccc2)cc1`, for which the Potency result in assay [8], in assay [10], in assay [1], in [2], in assay [3] and in assay [4] was “inactive” in each case. Further, the Potency result in assay [7] was “inactive”. The Potency in [5] was 43.3 µM (active).
Consider `C=C1C(=C/C=C2\CCC[C@]3(C)[C@@H]([C@H](C)/C=C/[C@@H](O)C4CC4)CC[C@@H]23)C[C@@H](O)C[C@@H]1O`, for which the Potency entry in [8], in assay [1], in [2], in assay [3] and in assay [4] was “inactive” in each case. For the same molecule, in [5], the Potency was 13.3 µM (active).
With `C=CC(=O)OCCOCCOC(=O)C=C`, the Potency entry in assay [1], in assay [2] and in assay [3] was “inactive” each time. Moreover, the Potency in assay [4] is 13.7 µM (active).
In the case of `C[Si](C)(CCCN)O[Si](C)(C)CCCN`, the Potency entry in assay [8], in assay [10], in [1], in assay [2], in assay [3] and in assay [4] was “inactive” each time. Further, the Potency entry in assay [5], in [6] and in assay [9] was “inactive” in each case.
